Source: the supplement of paper PMC10503962

The compounds below were run on Trichuris muris adult worms (assay: mean motility score (Paragon pixel variance) of adult worms (arbitrary units); higher = more motile worms, i.e. less anthelmintic effect; extreme values may be limits of the assay). Conditions: 100 µM; 24 h.
Procedure, shortened: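 Single adult Trichuris muris worms, recovered from infected NOD SCID mice, were exposed to drug at 100 μM (1% v/v DMSO) in 100 μL RPMI-1640 with antibiotics in 96-well plates for 24 h at 37°C and 5% CO2. The plates were then filmed on an automated phenotyping platform. The motility score was calculated through Paragon pixel-variance analysis and averaged across replicate wells, with three worms in three wells per drug on three separate occasions.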

Row | SMILES | mean motility score
1 | CCN(CC)CCOc1ccc2nc(N(C)C)sc2c1.Cl.Cl [diamthazole dihydrochloride] | 4190
2 | N[C@@H](Cc1c[nH]c2ccc(O)cc12)C(=O)O [oxitriptan] | 3310
3 | C[C@H]1O[C@@H](O[C@H]2[C@@H](O)C[C@H](O[C@H]3[C@@H](O)C[C@H](O[C@H]4CC[C@@]5(C)[C@H](CC[C@@H]6[C@@H]5CC[C@]5(C)[C@@H](C7=CC(=O)OC7)CC[C@]65O)C4)O[C@@H]3C)O[C@@H]2C)C[C@H](O)[C@@H]1O [digitoxin] | 3060
4 | CCO[C@@H](Cc1ccc(OCCc2ccc(OS(C)(=O)=O)cc2)cc1)C(=O)O [tesaglitazar] | 3880
5 | COc1ccccc1N1CCN(CC(O)COc2cccc3ccccc23)CC1 (stereo not drawn) [naftopidil] | 3040
6 | O=C1c2cccc(O)c2C(=O)c2c(O)cccc21 [danthron] | 2660
7 | O=C(O)Cc1ccc(-c2ccccc2)cc1 [felbinac] | 3440
8 | CC(C)(C(=O)c1cccnc1)c1cccnc1 [metyrapone] | 3950
9 | CCN1CCCC1CNC(=O)c1cc(S(N)(=O)=O)ccc1OC (stereo not drawn) [sulpiride] | 2290
10 | Cc1cccc(N(C)C(=S)Oc2ccc3ccccc3c2)c1 [tolnaftate] | 2620
11 | O=C1NCCN1CCN1CCC(c2cn(-c3ccc(F)cc3)c3ccc(Cl)cc23)CC1 [sertindole] | 0
12 | CN(C)CCC=C1c2ccccc2CCc2ccccc21.Cl [amitriptyline hydrochloride] | 0
13 | CCCCc1nc(Cl)c(CO)n1Cc1ccc(-c2ccccc2-c2nn[nH]n2)cc1 [losartan] | 3650
14 | CNCCCN1c2ccccc2CCc2ccccc21 [desipramine] | 1090
15 | Cc1ccccc1C(OCCN(C)C)c1ccccc1.Cl (stereo not drawn) [orphenadrine hydrochloride] | 1810
16 | CN(C)CCCN1c2ccccc2Sc2ccc(Cl)cc21 [chlorpromazine] | 0
17 | OCCO [ethylene glycol] | 3150
18 | CCOC(=O)[C@H](CCc1ccccc1)N[C@@H](C)C(=O)N1Cc2ccccc2C[C@H]1C(=O)O.Cl [quinapril hydrochloride] | 4700
19 | COC1=C(OC)C(=O)C(CCCCCCCCCCO)=C(C)C1=O [idebenone] | 1370

Row | SMILES | mean motility score
20 | C[C@@H](Oc1cc(-c2cnn(C3CCNCC3)c2)cnc1N)c1c(Cl)ccc(F)c1Cl [crizotinib] | 284
21 | N#Cc1ccc(C(c2ccc(C#N)cc2)n2cncn2)cc1 [letrozole] | 4830
22 | Clc1ccc2c(c1)CCc1cccnc1C2=C1CCNCC1 [desloratadine] | 930
23 | CCCCNc1cc(C(=O)O)cc(S(N)(=O)=O)c1Oc1ccccc1 [bumetanide] | 4880
24 | Cc1ccnc2c1NC(=O)c1cccnc1N2C1CC1 [nevirapine] | 2540
25 | CN1CCN(CC/C=C2/c3ccccc3Sc3ccc(S(=O)(=O)N(C)C)cc32)CC1 [thiothixene] | 1030
26 | CNC(=O)c1cc(Oc2ccc(NC(=O)Nc3ccc(Cl)c(C(F)(F)F)c3)cc2)ccn1 [sorafenib] | 781
27 | COC(=O)[C@H]1[C@H]2C[C@@H]3c4[nH]c5cc(OC)ccc5c4CCN3C[C@H]2C[C@@H](OC(=O)c2cc(OC)c(OC)c(OC)c2)[C@@H]1OC [reserpine] | 2180
28 | CC/C(=C(\c1ccccc1)c1ccc(OCCN(C)C)cc1)c1ccccc1 [tamoxifen] | 165
29 | Cc1c(-c2ccccc2)oc2c(C(=O)OCCN3CCCCC3)cccc2c1=O [flavoxate] | 4070
30 | COC1=CC(=O)C[C@@H](C)[C@]12Oc1c(Cl)c(OC)cc(OC)c1C2=O [griseofulvin] | 1250
31 | CCCN[C@H]1CCc2nc(N)sc2C1.Cl.Cl [pramipexole dihydrochloride] | 3620
32 | C#C[C@]1(O)CC[C@H]2[C@@H]3CCc4cc(O)ccc4[C@H]3CC[C@@]21C [ethinyl estradiol] | 3320
33 | CS(=O)(=O)OCCCCOS(C)(=O)=O [busulfan] | 3180
34 | Oc1ccc(O)cc1 [hydroquinone] | 4230
35 | C=CC(N)CCC(=O)O (stereo not drawn) [vigabatrin] | 1690
36 | N=C(N)NC(=N)NCCc1ccccc1 [phenformin] | 4260
37 | CC[N+](CC)(CC)CCOc1cccc(OCC[N+](CC)(CC)CC)c1OCC[N+](CC)(CC)CC.[I-].[I-].[I-] [gallamine triethiodide] | 4310
38 | CC1(C)S[C@@H]2[C@H](NC(=O)COc3ccccc3)C(=O)N2[C@H]1C(=O)O [penicillin V] | 1470
